Laboratory results taken from PubChem BioAssay (NCI).
About 83,000 compounds went through this panel and 20% of them were active in at least one assay; those are over-represented in the sample as a whole.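 Results are percent growth after 48 hours of single-concentration exposure. 100 means growth as in untreated cells, lower positive values show inhibition; negative values down to -100 show cell death.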 Activity calls are given as the source filed them. Rule for the calls: active = growth percent below 10; inactive = the rest.

System: HL-60(TB) leukemia
Assay: NCI-60 one-dose screen, 48 h (100 = growth as untreated, 0 = no growth, -100 = all killed)
Conditions: 10 µM unless noted

Structure (SMILES)	growth
O=C(Nc1ccc(-n2cc(-c3ccncc3)c(-c3ccc(Cl)c(O)c3)n2)cc1)Nc1ccc(Cl)c(C(F)(F)F)c1	-10.5% (active)
O=C(c1ccc(-c2ccccc2)cc1)c1ccc([N+](=O)[O-])cc1	129% (inactive)
N#CCCN1C/C(=C/c2ccccc2)C(=O)/C(=C/c2ccccc2)C1	43.2% (inactive)
O=c1c2ccccc2oc2ccc(OCCCCCCN3CCCCCC3)cc12	-47.9% (active)
CC12CCC3c4ccc(O)cc4CCC3C1CCC2=O (centres undefined)	79.4% (inactive)
O=C1Nc2ccc(Cl)cc2/C1=N/N=C(c1ccccc1)c1ccccc1	91.4% (inactive)
COc1ccc(C(=O)C2C(C#N)C(C#N)C3c4ccccc4C=CN23)cc1 (centres undefined)	94.7% (inactive)
COc1ccc(OC)c(/C=C/C(=O)N/N=C/c2ccc(Cl)cc2)c1	20.1% (inactive)
CCC(CC)n1c(C)cc(=O)n1C(CC)CC	88% (inactive)
O=C(/C=C/c1cc(-c2ccc3c(c2)OCO3)n[nH]1)c1ccc2c(c1)OCO2	79.7% (inactive)
Cc1ccc(C)n1-c1ccsc1C(=O)NNC(=O)CCl	104% (inactive)
COc1ccc(C(=O)C2C(C#N)C(C#N)C3C=Cc4ccccc4N32)cc1 (centres undefined)	-7.91% (active)
C=C1c2c(C)nn(-c3ccc(C#CCOC4OC(CO)C(O)C(O)C4O)cc3)c2N(C)C23C[C@H]1C1(C)c4c(C)nn(-c5ccc(C#CCOC6OC(CO)C(O)C(O)C6O)cc5)c4N(C)C(C)(C[C@H]12)C3 (some centres undefined)	-22.8% (active)
COc1ccc(CNc2ccc3nc(CCC4CCCCC4)[nH]c3c2)cc1	54.8% (inactive)
N#CSCC1CC(O)(c2ccccc2)CC(c2ccc(F)cc2)O1 (centres undefined)	-38.7% (active)
Cc1ccc(CC#N)cc1C	116% (inactive)
CN1C(=O)/C(=C/c2ccc(C(=O)Nc3ncc(Cc4cc(Cl)ccc4Cl)s3)cc2)SC1=S	91% (inactive)
Cc1ccc(O)c(N)c1	115% (inactive)
CC/C(Cc1ccccc1)=C(\c1ccc(OCCN2CCCC2)cc1)c1ccc(OC(C)=O)cc1	71.3% (inactive)
C=C[C@H]1C[C@@H]2C[C@@H]3[C@H]4C/C=C\C(=O)NCCCC5NC(=O)C(=C(O)/C=C/[C@@H]4CC(=O)[C@H]3[C@@H]2[C@H]1C)C5=O (some centres undefined)	-76.5% (active)

Structure (SMILES)	growth
CC1=CC(=O)C=CC1=Nc1ccc(N(C)C)cc1	-1.75% (active)
CCN1CCN(c2cc(C)nc(N(CCCNc3ccnc4cc(Cl)ccc34)Cc3ccc4c(c3)OCO4)n2)CC1	-67.3% (active)
CCCCNC(=O)c1ccccc1C	84.4% (inactive)
C1=CN2CC(c3ccccc3)=NNC2c2ccccc21 (centres undefined)	81.6% (inactive)
O=[N+]([O-])c1ccc2[nH]c3nccc(NCc4cccc(Cl)c4)c3c2c1	82.9% (inactive)
Nc1c(C(=O)Nc2cccc3cnccc23)sc2nc3c(cc12)C(=O)CCC3	60.2% (inactive)
O=C(O)C(SC(C(=O)O)c1ccccc1)c1ccccc1 (centres undefined)	95% (inactive)
COc1ccc(C(=O)COc2cccc(/C=C3\Cc4ccccc4C3=O)c2)cc1	73.4% (inactive)
Cc1[nH]n(C(=O)c2ccncc2)c(=O)c1N=Nc1ccc(S(=O)(=O)Nc2ccncn2)cc1	91.3% (inactive)
COc1cccc(/C=C2\COc3ccc(O)cc3C2=O)c1OC	-14.5% (active)
O=C(Nc1nc2c(C(F)(F)F)cccc2s1)c1cc(Cl)ccc1O	-38.8% (active)
Cc1cc(C2(c3ccc(O)c(C)c3)OS(=O)(=O)c3ccccc32)ccc1O	79% (inactive)
CN(C)CCCNC1=C(Cl)C(=O)c2ccccc2C1=O	45.3% (inactive)
COc1ccc(/C=C/C(=O)N2CCC(O)CC2)cc1OC1CCCC1	101% (inactive)
COc1cc(/C(=C2/O[C@@H]([C@H]3COC(C)(C)O3)[C@H]3OC(C)(C)O[C@@H]23)c2ccc3ccccc3c2)cc(OC)c1OC	59.2% (inactive)
COc1ccc(-c2cc(-c3ccccc3)nc(SCCCCCC(=O)NO)n2)cc1	-26.2% (active)
CCOC(=O)C1=C(N)Oc2c(sc3c(C)cccc23)C1c1ccc(Cl)cc1 (centres undefined)	1.5% (active)
O=C(N/N=C1\SCC(=O)N1c1ccccc1)c1cc(-c2cc3ccccc3o2)nn1-c1ccccc1	112% (inactive)
C=C(COC(C)=O)[C@H]1CC/C(C)=C/CC/C(C)=C/CC[C@@]2(C)O[C@H]2C1	103% (inactive)
